# Source: the supplement of paper PMC11732987, “Enantioselective OTUD7B fragment discovery through chemoproteomics screening and high-throughput optimisation” (Communications Chemistry, 2025)
# Compound: ClCC(=O)NCC1CCCO1
# Assay: log2 ratio of Biotin-Ahx-Ub-VS probe labelling (fragment/DMSO); higher = less target engagement (more negative = stronger competition), active = hit call of the paper (q ≤ 0.05, log2 ratio ≤ -1)
# Conditions: compound concentration: 200 uM; treatment time: 3 h
# Summary of the method: (§1)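 Using Biotin-Ahx-Ub-VS at 0.5 µM final for 1 h, DUBs were labelled in HEK293T lysate (495 µg per sample) that had first been treated in triplicate with fragment at 200 µM or vehicle for 3 h. NeutrAvidin enrichment, LysC and trypsin digestion and diaPASEF LC-MS/MS followed. Spectronaut label-free quantities were global-median-normalised. Values are average log2 fragment/vehicle ratios by unpaired t-test, using proteins with ≥2 unique peptides.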
# Chain of UniProt Q9P2H5 (Q9P2H5 whole entry): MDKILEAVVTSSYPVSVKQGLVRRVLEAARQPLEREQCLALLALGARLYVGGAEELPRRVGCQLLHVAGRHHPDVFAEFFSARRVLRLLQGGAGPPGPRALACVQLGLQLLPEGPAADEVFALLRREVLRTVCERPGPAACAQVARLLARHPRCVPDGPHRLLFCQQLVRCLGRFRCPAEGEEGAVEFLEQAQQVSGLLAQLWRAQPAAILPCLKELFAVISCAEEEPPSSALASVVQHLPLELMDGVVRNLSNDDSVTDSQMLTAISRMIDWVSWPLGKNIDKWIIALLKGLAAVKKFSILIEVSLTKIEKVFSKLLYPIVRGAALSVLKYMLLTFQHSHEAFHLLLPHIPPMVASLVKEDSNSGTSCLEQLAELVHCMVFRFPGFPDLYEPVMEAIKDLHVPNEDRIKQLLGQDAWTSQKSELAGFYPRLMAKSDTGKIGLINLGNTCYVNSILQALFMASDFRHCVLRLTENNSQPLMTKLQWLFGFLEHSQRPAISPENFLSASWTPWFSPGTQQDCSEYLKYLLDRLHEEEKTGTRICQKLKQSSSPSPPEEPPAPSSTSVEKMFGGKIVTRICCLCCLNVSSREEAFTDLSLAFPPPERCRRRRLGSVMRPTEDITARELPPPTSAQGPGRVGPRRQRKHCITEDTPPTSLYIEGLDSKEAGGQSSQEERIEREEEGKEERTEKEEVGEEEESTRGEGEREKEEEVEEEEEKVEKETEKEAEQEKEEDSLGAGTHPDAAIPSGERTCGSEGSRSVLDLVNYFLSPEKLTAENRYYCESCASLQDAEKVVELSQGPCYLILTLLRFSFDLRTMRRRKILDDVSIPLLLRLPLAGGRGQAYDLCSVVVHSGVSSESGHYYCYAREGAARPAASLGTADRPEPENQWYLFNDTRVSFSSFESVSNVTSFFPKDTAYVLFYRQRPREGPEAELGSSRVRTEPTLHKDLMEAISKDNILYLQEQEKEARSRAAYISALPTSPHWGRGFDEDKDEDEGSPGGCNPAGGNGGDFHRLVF
# Chain of UniProt Q96G74 (Q96G74 whole entry): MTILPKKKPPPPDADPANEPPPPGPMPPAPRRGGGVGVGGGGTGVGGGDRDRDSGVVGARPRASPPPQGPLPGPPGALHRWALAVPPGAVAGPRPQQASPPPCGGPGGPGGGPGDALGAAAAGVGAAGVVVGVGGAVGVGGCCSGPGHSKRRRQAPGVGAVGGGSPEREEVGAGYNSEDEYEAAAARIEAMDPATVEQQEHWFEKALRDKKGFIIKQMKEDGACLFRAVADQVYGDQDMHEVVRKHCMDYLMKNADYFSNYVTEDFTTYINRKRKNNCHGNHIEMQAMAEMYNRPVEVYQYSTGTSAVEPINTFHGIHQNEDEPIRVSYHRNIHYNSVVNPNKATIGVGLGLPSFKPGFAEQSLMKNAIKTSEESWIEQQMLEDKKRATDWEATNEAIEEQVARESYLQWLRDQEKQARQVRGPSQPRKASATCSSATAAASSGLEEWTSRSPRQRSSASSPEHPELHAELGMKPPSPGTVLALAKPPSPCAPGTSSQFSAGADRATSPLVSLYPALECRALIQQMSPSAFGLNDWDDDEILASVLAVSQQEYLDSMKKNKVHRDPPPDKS
# Chain of UniProt Q5VVQ6 (Q5VVQ6 whole entry): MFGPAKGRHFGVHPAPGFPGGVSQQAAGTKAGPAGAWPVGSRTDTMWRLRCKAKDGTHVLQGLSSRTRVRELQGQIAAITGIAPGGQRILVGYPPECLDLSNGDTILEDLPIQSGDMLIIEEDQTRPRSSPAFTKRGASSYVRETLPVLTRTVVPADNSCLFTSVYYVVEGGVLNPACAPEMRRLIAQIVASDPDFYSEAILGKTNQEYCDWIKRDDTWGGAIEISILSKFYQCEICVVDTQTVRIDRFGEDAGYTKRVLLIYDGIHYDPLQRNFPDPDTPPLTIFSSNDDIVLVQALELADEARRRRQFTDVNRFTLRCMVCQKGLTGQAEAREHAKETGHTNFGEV
# Chain of UniProt Q9UPT9 (Q9UPT9 whole entry): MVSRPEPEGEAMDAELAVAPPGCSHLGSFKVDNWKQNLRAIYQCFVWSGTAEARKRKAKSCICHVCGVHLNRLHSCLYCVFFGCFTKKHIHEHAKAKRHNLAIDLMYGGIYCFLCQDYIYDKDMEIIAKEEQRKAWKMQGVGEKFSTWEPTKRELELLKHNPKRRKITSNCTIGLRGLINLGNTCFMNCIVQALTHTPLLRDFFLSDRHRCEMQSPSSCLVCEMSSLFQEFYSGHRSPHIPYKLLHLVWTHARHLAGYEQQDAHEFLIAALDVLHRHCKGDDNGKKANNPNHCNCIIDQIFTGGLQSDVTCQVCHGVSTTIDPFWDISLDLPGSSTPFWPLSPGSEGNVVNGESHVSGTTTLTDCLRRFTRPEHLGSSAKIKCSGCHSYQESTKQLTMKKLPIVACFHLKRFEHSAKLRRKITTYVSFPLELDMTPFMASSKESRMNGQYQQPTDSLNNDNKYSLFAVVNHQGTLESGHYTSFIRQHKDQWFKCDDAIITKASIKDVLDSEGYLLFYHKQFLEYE
# Chain of UniProt Q8N6M0 (Q8N6M0 whole entry): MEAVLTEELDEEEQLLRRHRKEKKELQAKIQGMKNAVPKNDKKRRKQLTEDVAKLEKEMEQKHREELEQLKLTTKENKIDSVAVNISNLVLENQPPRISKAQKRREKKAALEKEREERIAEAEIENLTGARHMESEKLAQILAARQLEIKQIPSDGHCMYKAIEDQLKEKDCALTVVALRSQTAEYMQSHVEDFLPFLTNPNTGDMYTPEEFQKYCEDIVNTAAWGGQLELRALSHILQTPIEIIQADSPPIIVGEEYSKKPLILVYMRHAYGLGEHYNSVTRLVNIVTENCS
# Chain of UniProt Q9Y5K5 (Q9Y5K5 whole entry): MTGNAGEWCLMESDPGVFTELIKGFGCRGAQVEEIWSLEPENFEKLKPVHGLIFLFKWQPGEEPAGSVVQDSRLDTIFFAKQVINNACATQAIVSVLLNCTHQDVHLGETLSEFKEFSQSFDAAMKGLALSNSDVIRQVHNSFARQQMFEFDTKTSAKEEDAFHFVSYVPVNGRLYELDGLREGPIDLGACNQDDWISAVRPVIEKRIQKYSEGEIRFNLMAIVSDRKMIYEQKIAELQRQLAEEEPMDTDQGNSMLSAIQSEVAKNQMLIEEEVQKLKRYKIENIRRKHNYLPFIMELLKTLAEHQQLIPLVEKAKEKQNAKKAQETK
# Chain of UniProt Q8TE49 (Q8TE49 whole entry): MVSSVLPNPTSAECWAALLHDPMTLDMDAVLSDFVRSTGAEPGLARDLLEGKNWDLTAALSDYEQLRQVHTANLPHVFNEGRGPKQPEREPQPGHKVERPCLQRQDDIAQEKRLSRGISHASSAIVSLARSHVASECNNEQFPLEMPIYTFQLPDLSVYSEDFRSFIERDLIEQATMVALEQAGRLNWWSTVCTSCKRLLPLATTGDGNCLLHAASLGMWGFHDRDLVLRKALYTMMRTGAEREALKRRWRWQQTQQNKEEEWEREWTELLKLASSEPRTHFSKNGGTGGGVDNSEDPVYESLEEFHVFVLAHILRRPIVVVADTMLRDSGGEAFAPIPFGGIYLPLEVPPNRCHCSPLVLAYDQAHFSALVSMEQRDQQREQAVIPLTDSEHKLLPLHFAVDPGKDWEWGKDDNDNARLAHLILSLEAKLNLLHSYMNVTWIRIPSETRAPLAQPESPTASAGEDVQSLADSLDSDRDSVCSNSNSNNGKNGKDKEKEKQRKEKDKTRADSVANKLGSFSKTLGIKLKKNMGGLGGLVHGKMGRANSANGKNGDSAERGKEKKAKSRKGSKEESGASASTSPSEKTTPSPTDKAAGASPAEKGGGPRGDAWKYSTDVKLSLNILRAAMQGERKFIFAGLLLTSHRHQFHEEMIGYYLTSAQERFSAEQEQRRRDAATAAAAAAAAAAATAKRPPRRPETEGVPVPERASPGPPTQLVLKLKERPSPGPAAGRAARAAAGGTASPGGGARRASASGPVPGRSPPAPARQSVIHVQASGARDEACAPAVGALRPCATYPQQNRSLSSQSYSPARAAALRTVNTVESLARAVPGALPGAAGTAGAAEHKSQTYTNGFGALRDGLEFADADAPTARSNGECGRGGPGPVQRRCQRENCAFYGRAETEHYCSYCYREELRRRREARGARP
# Chain of UniProt Q92905 (Q92905 whole entry, looked up): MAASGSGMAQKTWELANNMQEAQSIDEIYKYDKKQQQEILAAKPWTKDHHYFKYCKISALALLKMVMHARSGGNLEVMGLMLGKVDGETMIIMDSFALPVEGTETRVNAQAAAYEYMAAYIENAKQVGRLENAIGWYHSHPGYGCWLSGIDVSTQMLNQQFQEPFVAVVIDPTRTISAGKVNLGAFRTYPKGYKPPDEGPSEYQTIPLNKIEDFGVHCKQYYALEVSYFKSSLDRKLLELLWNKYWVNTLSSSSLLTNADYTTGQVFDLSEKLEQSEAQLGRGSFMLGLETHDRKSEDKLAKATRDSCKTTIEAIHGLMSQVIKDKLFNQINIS
# Chain of UniProt P51665 (P51665 whole entry): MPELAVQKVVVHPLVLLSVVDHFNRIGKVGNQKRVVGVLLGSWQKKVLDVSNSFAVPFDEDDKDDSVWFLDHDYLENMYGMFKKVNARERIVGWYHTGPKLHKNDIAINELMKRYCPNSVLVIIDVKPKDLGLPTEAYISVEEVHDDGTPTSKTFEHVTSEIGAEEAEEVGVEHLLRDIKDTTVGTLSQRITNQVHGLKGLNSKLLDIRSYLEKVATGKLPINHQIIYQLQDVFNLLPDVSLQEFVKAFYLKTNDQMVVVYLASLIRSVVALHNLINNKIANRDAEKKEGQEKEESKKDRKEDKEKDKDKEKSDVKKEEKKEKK
# Chain of UniProt P09936 (P09936 whole entry, looked up): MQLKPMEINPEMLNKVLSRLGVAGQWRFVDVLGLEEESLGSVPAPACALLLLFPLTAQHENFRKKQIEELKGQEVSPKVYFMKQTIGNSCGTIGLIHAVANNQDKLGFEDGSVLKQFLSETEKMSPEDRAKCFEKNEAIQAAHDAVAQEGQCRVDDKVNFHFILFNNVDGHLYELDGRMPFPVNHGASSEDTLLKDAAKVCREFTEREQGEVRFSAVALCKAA
row,Target,log2 ratio of Biotin-Ahx-Ub-VS probe labelling
1,YOD1 (UniProt Q5VVQ6),0.189 (inactive)
2,UCHL5 (UniProt Q9Y5K5),-0.0635 (inactive)
3,UniProt Q9P2H5,-0.138 (inactive)
4,USP19 (UniProt O94966),0.0949 (inactive)
5,OTUD6B (UniProt Q8N6M0),0.00691 (inactive)
6,USP24 (UniProt Q9UPU5),0.122 (inactive)
7,UniProt Q9UGI0,0.145 (inactive)
8,USP36 (UniProt Q9P275),-0.189 (inactive)
9,USP10 (UniProt Q14694),-0.115 (inactive)
10,USP47 (UniProt Q96K76),-0.458 (inactive)
11,USP5 (UniProt P45974),0.0345 (inactive)
12,USP28 (UniProt Q96RU2),-0.11 (inactive)
13,USP46 (UniProt P62068),0.118 (inactive)
14,USP8 (UniProt P40818),0.167 (inactive)
15,UCHL1 (UniProt P09936),-1.22 (active)
16,UniProt Q8TE49,-0.46 (inactive)
17,USP16 (UniProt Q9Y5T5),-0.506 (inactive)
18,OTUD5 (UniProt Q96G74),-0.0992 (inactive)
19,PSMD7 (UniProt P51665),0.0364 (inactive)
20,USP22 (UniProt Q9UPT9),-0.0487 (inactive)
21,COPS5 (UniProt Q92905),0.0301 (inactive)
22,USP48 (UniProt Q86UV5),-0.0126 (inactive)
23,OTUD7B (UniProt Q6GQQ9),-0.129 (inactive)
24,OTUD4 (UniProt Q01804),0.0366 (inactive)

# Compound: ClCC(=O)NCc1ccco1
# Assay: as above
# Conditions: compound concentration: 200 uM; treatment time: 3 h
# Summary of the method: as §1
row,Target,log2 ratio of Biotin-Ahx-Ub-VS probe labelling
1,YOD1 (UniProt Q5VVQ6),0.0867 (inactive)
2,UCHL5 (UniProt Q9Y5K5),-0.29 (inactive)
3,UniProt Q9P2H5,-0.105 (inactive)
4,USP19 (UniProt O94966),-0.207 (inactive)
5,OTUD6B (UniProt Q8N6M0),-0.225 (inactive)
6,USP24 (UniProt Q9UPU5),-0.238 (inactive)
7,UniProt Q9UGI0,-0.705 (inactive)
8,USP36 (UniProt Q9P275),-0.185 (inactive)
9,USP10 (UniProt Q14694),-0.0176 (inactive)
10,USP47 (UniProt Q96K76),-0.679 (inactive)
11,USP5 (UniProt P45974),0.0924 (inactive)
12,USP28 (UniProt Q96RU2),-0.47 (inactive)
13,USP46 (UniProt P62068),0.0832 (inactive)
14,USP8 (UniProt P40818),-0.538 (inactive)
15,UCHL1 (UniProt P09936),-1.39 (active)
16,UniProt Q8TE49,-0.215 (inactive)
17,USP16 (UniProt Q9Y5T5),-0.128 (inactive)
18,OTUD5 (UniProt Q96G74),-0.442 (inactive)
19,PSMD7 (UniProt P51665),-0.47 (inactive)
20,USP22 (UniProt Q9UPT9),0.0686 (inactive)
21,COPS5 (UniProt Q92905),0.0105 (inactive)
22,USP48 (UniProt Q86UV5),-0.405 (inactive)
23,OTUD7B (UniProt Q6GQQ9),-0.96 (inactive)
24,OTUD4 (UniProt Q01804),-0.354 (inactive)
